The assay is described as follows: dose response, DH231 delta cqsS, luminescence, dry powder (AID 651808). Particulars: V. cholerae DH231 delta cqsS, luxCDABE luminescence, 6 h, stronger effect = higher value.

Inconclusive results are not listed. Calls of active or inactive are those of the source. No rule for the calls is given here.

`CCn1nnc(NCc2ccc(C)cc2)n1`: the max activity (light induction) (at 0.35 µM, test 2) was 39.1% (inactive).

In the case of `CC(C)c1ccc(CNc2nnnn2C)cc1`, the max activity (light induction) (measured here: test 1 replicate run, at 0.0042 µM, test 1) is 39.1%. Under “measured here: test 1 replicate run, at 0.35 µM, test 1”, `CCCn1nnnc1NCc1ccccc1Cl` showed a max activity (light induction) of 43.6%.

Values taken from PubChem BioAssay AID651808 (Broad Institute, 2012).
